Experimental data taken from PubChem BioAssay AID1159580 (chemical genetic matrix, 2015).
The campaign covered roughly 5,500 compounds. About 2,000 (36%) were called active. About 18% were inconclusive and are not listed. Cut-off read from the data, not from the text of the source: active = normalized growth mostly below about 0.91 (no sharp cut-off); inconclusive = no clear call, values can overlap the other calls; inactive = mostly above about 0.92. Some of the results follow.

Assay: chemical genetic growth profiling, strain panel (AID 1159580);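 note: tested at 20 µM; growth read once vehicle control cultures reached saturation at 30 °C; 1 = growth at the plate median or of vehicle wells; lower values mean less growth of the strain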
Conditions: growth OD

Measured: normalized growth

CCCCCC1C(=O)CCC1CC(=O)OC (stereo unspecified)
inactive: S. cerevisiae deletion strains, locus YJR043C, strain POL32, stronger effect = lower value 0.991 | S. cerevisiae deletion strains, locus YJR066W, strain TOR1, stronger effect = lower value 0.982 | S. cerevisiae deletion strains, locus YJR075W, strain HOC1, stronger effect = lower value 1.01 | S. cerevisiae deletion strains, locus YKL009W, strain mrt4, stronger effect = lower value 0.914 | S. cerevisiae deletion strains, locus YKL068W, stronger effect = lower value 0.952 | S. cerevisiae deletion strains, locus YKL085W, strain MDH1 (second series), stronger effect = lower value 0.96 | S. cerevisiae deletion strains, locus YKL085W, strain MDH1, stronger effect = lower value 0.96 | S. cerevisiae deletion strains, locus YKL160W, strain elf1, stronger effect = lower value 0.988 | S. cerevisiae deletion strains, locus YKR001C, strain vps1, stronger effect = lower value 0.951 | S. cerevisiae deletion strains, locus YKR026C, strain gcn3, stronger effect = lower value 0.976 | S. cerevisiae deletion strains, locus YKR091W, strain srl3, stronger effect = lower value 0.982 | S. cerevisiae deletion strains, locus YLL001W, strain dnm1, stronger effect = lower value 0.983 | S. cerevisiae deletion strains, locus YLL026W, stronger effect = lower value 0.981 | S. cerevisiae deletion strains, locus YLL041C, strain sdh2, stronger effect = lower value 0.982 | S. cerevisiae deletion strains, locus YLR027C, strain aat2, stronger effect = lower value 0.983 | S. cerevisiae deletion strains, locus YLR039C, strain RIC1, stronger effect = lower value 1.03 | S. cerevisiae deletion strains, locus YLR058C, strain SHM2, stronger effect = lower value 1 | S. cerevisiae deletion strains, locus YLR102C, strain apc9, stronger effect = lower value 0.956 | S. cerevisiae deletion strains, locus YLR113W, strain HOG1, stronger effect = lower value 0.942 | S. cerevisiae deletion strains, locus YLR221C, strain rsa3, stronger effect = lower value 0.985 | S. cerevisiae deletion strains, locus YLR258W, strain gsy2, stronger effect = lower value 0.981 | S. cerevisiae deletion strains, locus YLR262C, strain YPT6 (second series), stronger effect = lower value 1.02 | S. cerevisiae deletion strains, locus YLR262C, strain YPT6, stronger effect = lower value 1.05 | S. cerevisiae deletion strains, locus YLR268W, strain sec22, stronger effect = lower value 0.956 | S. cerevisiae deletion strains, locus YLR320W, strain mms22, stronger effect = lower value 0.97 | S. cerevisiae deletion strains, locus YLR330W, strain CHS5, stronger effect = lower value 0.97 | S. cerevisiae deletion strains, locus YLR342W, strain FKS1 (second series), stronger effect = lower value 1.08 | S. cerevisiae deletion strains, locus YLR342W, strain FKS1, stronger effect = lower value 0.984 | S. cerevisiae deletion strains, locus YLR357W, strain rsc2, stronger effect = lower value 0.947 | S. cerevisiae deletion strains, locus YLR370C, strain arc18, stronger effect = lower value 0.978 | S. cerevisiae deletion strains, locus YLR371W, strain rom2, stronger effect = lower value 0.958 | S. cerevisiae deletion strains, locus YLR384C, strain iki3, stronger effect = lower value 0.961 | S. cerevisiae deletion strains, locus YLR418C, strain cdc73, stronger effect = lower value 1.02 | S. cerevisiae deletion strains, locus YML016C, strain PPZ1, stronger effect = lower value 0.975 | S. cerevisiae deletion strains, locus YML032C, strain rad52, stronger effect = lower value 0.983 | S. cerevisiae deletion strains, locus YML120C, strain ndi1, stronger effect = lower value 0.994 | S. cerevisiae deletion strains, locus YML124C, strain tub3, stronger effect = lower value 0.941 | S. cerevisiae deletion strains, locus YMR058W, strain fet3, stronger effect = lower value 0.992 | S. cerevisiae deletion strains, locus YMR078C, strain ctf18, stronger effect = lower value 0.945 | S. cerevisiae deletion strains, locus YMR125W, strain sto1, stronger effect = lower value 0.971 | S. cerevisiae deletion strains, locus YMR129W, stronger effect = lower value 0.973 | S. cerevisiae deletion strains, locus YMR205C, strain PFK2, stronger effect = lower value 0.969 | S. cerevisiae deletion strains, locus YMR223W, strain ubp8, stronger effect = lower value 0.981 | S. cerevisiae deletion strains, locus YMR231W, strain pep5, stronger effect = lower value 0.97 | S. cerevisiae deletion strains, locus YMR263W, strain SAP30, stronger effect = lower value 1.02 | S. cerevisiae deletion strains, locus YMR307W, strain GAS1, stronger effect = lower value 1.24 | S. cerevisiae deletion strains, locus YNL067W, strain RPL9B, stronger effect = lower value 1.03 | S. cerevisiae deletion strains, locus YNL071W, strain lat1, stronger effect = lower value 0.988 | S. cerevisiae deletion strains, locus YNL153C, strain GIM3, stronger effect = lower value 1.02 | S. cerevisiae deletion strains, locus YNL183C, strain NPR1, stronger effect = lower value 0.928 | S. cerevisiae deletion strains, locus YNL209W, strain ssb2, stronger effect = lower value 0.983 | S. cerevisiae deletion strains, locus YNL233W, strain BNI4, stronger effect = lower value 1.04 | S. cerevisiae deletion strains, locus YNL248C, strain rpa49, stronger effect = lower value 0.967 | S. cerevisiae deletion strains, locus YNL250W, strain rad50, stronger effect = lower value 0.945 | S. cerevisiae deletion strains, locus YNL271C, strain bni1, stronger effect = lower value 0.937 | S. cerevisiae deletion strains, locus YNL298W, strain CLA4, stronger effect = lower value 0.966 | S. cerevisiae deletion strains, locus YNL307C, strain MCK1, stronger effect = lower value 0.97 | S. cerevisiae deletion strains, locus YNL322C, strain KRE1 (second series), stronger effect = lower value 0.981 | S. cerevisiae deletion strains, locus YNL322C, strain KRE1, stronger effect = lower value 0.988 | S. cerevisiae deletion strains, locus YNR049C, strain mso1, stronger effect = lower value 0.987 | S. cerevisiae deletion strains, locus YNR052C, strain pop2, stronger effect = lower value 0.978 | S. cerevisiae deletion strains, locus YOL012C, strain htz1 1.15 | S. cerevisiae deletion strains, locus YOL147C, strain pex11, stronger effect = lower value 0.965 | S. cerevisiae deletion strains, locus YOR001W, strain rrp6, stronger effect = lower value 0.977 | S. cerevisiae deletion strains, locus YOR061W, strain CKA2, stronger effect = lower value 0.99 | S. cerevisiae deletion strains, locus YOR069W, strain VPS5, stronger effect = lower value 0.978 | S. cerevisiae deletion strains, locus YOR070C, strain gyp1, stronger effect = lower value 0.972 | S. cerevisiae deletion strains, locus YOR080W, strain dia2, stronger effect = lower value 0.974 | S. cerevisiae deletion strains, locus YOR083W, strain WHI5, stronger effect = lower value 0.986 | S. cerevisiae deletion strains, locus YOR106W, strain vam3, stronger effect = lower value 1.03 | S. cerevisiae deletion strains, locus YOR136W, strain idh2, stronger effect = lower value 0.973 | S. cerevisiae deletion strains, locus YOR144C, strain elg1, stronger effect = lower value 0.963 | S. cerevisiae deletion strains, locus YOR184W, strain ser1, stronger effect = lower value 0.921 | S. cerevisiae deletion strains, locus YOR231W, strain MKK1, stronger effect = lower value 0.977 | S. cerevisiae deletion strains, locus YOR265W, strain rbl2, stronger effect = lower value 0.981 | S. cerevisiae deletion strains, locus YOR270C, strain vph1, stronger effect = lower value 0.997 | S. cerevisiae deletion strains, locus YOR290C, strain snf2, stronger effect = lower value 1 | S. cerevisiae deletion strains, locus YOR316C, strain cot1, stronger effect = lower value 0.952 | S. cerevisiae deletion strains, locus YPL051W, strain arl3, stronger effect = lower value 0.991 | S. cerevisiae deletion strains, locus YPL055C, strain LGE1, stronger effect = lower value 1 | S. cerevisiae deletion strains, locus YPL078C, strain atp4, stronger effect = lower value 0.975 | S. cerevisiae deletion strains, locus YPL106C, strain sse1, stronger effect = lower value 0.999 | S. cerevisiae deletion strains, locus YPL240C, strain hsp82, stronger effect = lower value 0.969 | S. cerevisiae deletion strains, locus YPL241C, strain CIN2, stronger effect = lower value 0.977 | S. cerevisiae deletion strains, locus YPL256C, strain CLN2, stronger effect = lower value 0.97 | S. cerevisiae deletion strains, locus YPR119W, strain clb2, stronger effect = lower value 0.939 | S. cerevisiae deletion strains, locus YPR141C, strain kar3, stronger effect = lower value 0.944 | S. cerevisiae deletion strains, locus YPR163C, strain tif3, stronger effect = lower value 0.963 | S. cerevisiae deletion strains, locus YPR167C, strain met16, stronger effect = lower value 0.959 | S. cerevisiae deletion strains, strain wtn01, stronger effect = lower value 0.962 | S. cerevisiae strains, strain wild type, stronger effect = lower value 1
